In PubChem BioAssay:
Active and inactive are the calls of the source.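 How the source made its calls, unless noted: active means visually confirmed hit in the image check and inhibition above 20%; inconclusive means visually confirmed hit but inhibition not above 20%; inactive means no visual hit in the image check.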

Experiments:
[1] = inhibitors of TNFa-induced NFkB p65 translocation, primary screen, imaging, HUVEC, MLSMR starter and 10KST1 sets (AID 438;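 active means inhibition above 20% together with a positive visual image hit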;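 further: compound added about 3h40 before a 20 min TNFalpha stimulation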;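 on inhibition: signal is the nuclear over cytoplasmic p65 intensity ratio per well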); settings: HUVEC TNFa-induced p65 nuclear translocation; cell count: measured here: nuclei count (cytotoxicity indicator), at 2.08 µM; inhibition: at 2 µM, stronger effect = higher value, 0% TNFa-plus-vehicle, 100% no-TNFa wells
[2] = reduction of polyQ htt aggregates in cells – imaging, exon1htt(103Q)mCFP cells, high-content imaging, primary screen (AID 483;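 active means visual image review flags a hit and inhibition of aggregation exceeds 20%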;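 further: compound exposure lasted 3 days before fixation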;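 on nuclei count: percent of the per-plate median nuclei count of sample wells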); settings: exon1htt(103Q)mCFP cell line, aggregate imaging, at 2 µM; inhibition of aggregation: stronger effect = higher value; nuclei count: measured here: cell count, toxicity
[3] = endothelial E-selectin expression blockers – imaging, HUVEC, immunofluorescence, MLSMR starter and 10KST1 sets, primary screen (AID 487); settings: HUVEC TNFalpha-induced E-selectin immunofluorescence imaging, at 2 µM; inhibition: stronger effect = higher value; nuclei count: measured here: cell number, toxicity;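 on inhibition: signal is fraction of cell area covered by stained E-selectin grains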;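 on nuclei count: 100% = median nuclei count of all wells on the same plate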
[4] = molecular target: Voltage-gated potassium channel subunit beta-2 (Rattus norvegicus) (UniProt P62483); assay: inhibitors of rat Kvbeta2 reductase activity – biochemical, NADPH fluorescence, primary screen (AID 622;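 active means fluorescence slope higher than the sample average by over 3 SD, cut at about -0.22 in these data, passing the limit was not always enough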;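 further: slope of raw intensity against log time taken from 70 to 1610 s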); settings: recombinant KvBeta, 4-cyanobenzaldehyde reduction, at 10 µM, stronger effect = higher value
[5] = molecular target: Voltage-gated potassium channel subunit beta-2 (Rattus norvegicus) (UniProt P62483); assay: enhancers of rat Kvbeta2 NADPH turnover – biochemical, NADPH fluorescence, primary screen (AID 623;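 active means NADPH fluorescence slope more negative than the mean of all samples by about 3 SD, 99.7% confidence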;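 further: fluorescence intensity change per second fitted from 20 to 320 s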); settings: Recombinant KvBeta, NADPH fluorescence decrease slope, 10 min; at 10 µM; stronger effect = lower value
[6] = molecular target: Alpha-2C adrenergic receptor (Homo sapiens) (UniProt P18825); assay: compounds altering alpha2C-coupled GIRK flux – cell-based, HEK293 alpha2C/GIRK1/2, thallium flux, primary screen (AID 624;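 active means fluorescence slope after compound addition differing from the mean of all screened samples at 99.7% confidence, in either direction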;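 further: slope of fluorescence ratio to pre-addition baseline per second over 15 to 24 s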); settings: thallium flux BTC fluorescence, at 10 µM, actives lie on both sides
[7] = blockers of RIG-like receptor reporter activation – cell-based, Sendai virus stimulus, luciferase, 10K MLSCN set, TLR/RLR signaling modifier project, primary screen (AID 602276;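 active means inhibition at or above 50% at 10 µM; inactive means inhibition below 50%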;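 further: firefly luciferase from ISG56 promoter only with Renilla not read in this screen; 0% = Sendai virus plus DMSO and 100% = medium plus DMSO without virus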); settings: HEK293 RL24 IRF3 luciferase reporter, at 10 µM, stronger effect = higher value
[8] = TLR3 IRF3 reporter activation blockers – cell-based, poly I:C stimulus, luciferase, 10K MLSCN set, primary screen (AID 602277;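 active means inhibition of the reporter signal at or above 50%; inactive means inhibition below 50%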); settings: HEK293-TLR3 RL24 IRF3 luciferase reporter, at 10 µM, stronger effect = higher value

Chain of Alpha-2C adrenergic receptor (Homo sapiens) (P18825 whole entry, looked up): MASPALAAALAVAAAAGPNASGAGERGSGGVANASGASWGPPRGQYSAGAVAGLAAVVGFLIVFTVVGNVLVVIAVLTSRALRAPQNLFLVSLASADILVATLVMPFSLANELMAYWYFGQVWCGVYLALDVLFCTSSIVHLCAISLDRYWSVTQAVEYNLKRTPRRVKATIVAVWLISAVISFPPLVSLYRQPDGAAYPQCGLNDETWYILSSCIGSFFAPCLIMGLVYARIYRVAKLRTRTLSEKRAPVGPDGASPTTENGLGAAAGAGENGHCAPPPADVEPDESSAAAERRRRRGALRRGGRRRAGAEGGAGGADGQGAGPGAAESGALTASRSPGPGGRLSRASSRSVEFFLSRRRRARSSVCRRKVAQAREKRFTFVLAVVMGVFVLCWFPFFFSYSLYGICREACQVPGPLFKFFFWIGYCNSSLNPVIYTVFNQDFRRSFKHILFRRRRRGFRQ
Chain of Voltage-gated potassium channel subunit beta-2 (Rattus norvegicus) (P62483 whole entry, looked up): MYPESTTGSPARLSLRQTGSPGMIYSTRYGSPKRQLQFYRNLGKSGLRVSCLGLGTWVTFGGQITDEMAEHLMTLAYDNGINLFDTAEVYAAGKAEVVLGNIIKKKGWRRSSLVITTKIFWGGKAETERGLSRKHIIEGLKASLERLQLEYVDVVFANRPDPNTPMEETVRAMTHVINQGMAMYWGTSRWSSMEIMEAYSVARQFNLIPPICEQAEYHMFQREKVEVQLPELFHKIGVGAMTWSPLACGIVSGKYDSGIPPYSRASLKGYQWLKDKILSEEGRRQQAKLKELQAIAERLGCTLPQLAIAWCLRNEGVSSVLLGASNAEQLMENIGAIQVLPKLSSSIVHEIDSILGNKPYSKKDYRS

Structure (SMILES)	cell count [1]	inhibition [1]	inhibition of aggregation [2]	nuclei count [2]	inhibition [3]	nuclei count [3]	fluorescence slope [4]	NADPH fluorescence slope [5]	slope [6]	inhibition [7]	inhibition [8]
CCOC(=O)C1=C(C)NC(=O)NC1c1ccc(OCCO)c(OC)c1 (centres undefined)	634	-12.8% (inactive)	-2.9% (inactive)	102%	30.3% (inactive)	89.2%	-0.468 (inactive)	-4.3e-05 (inactive)	0.00652 (inactive)	-1.76% (inactive)	25.5% (inactive)
CC(=O)c1cnc2cc(-c3ccccc3)nn2c1C	283	7.2% (inactive)	26.1% (inactive)	84.2%	-84.1% (inactive)	97.5%	-0.343 (inactive)	-5.4e-05 (inactive)	0.00763 (inactive)	-65.5% (inactive)	-115% (inactive)
CC(C)Cn1c(N)c(C(=O)COC(=O)c2ccc3c(c2)OCCO3)c(=O)n(C)c1=O	365	-4.4% (inactive)	-5.7% (inactive)	75.7%	-5.7% (inactive)	106%	-0.575 (inactive)	-6.3e-05 (inactive)	0.0066 (inactive)	-14.6% (inactive)	-49.5% (inactive)
Nc1nc2ccccc2n1C(=O)CCc1ccccc1	663	-1.2% (inactive)	-11.5% (inactive)	69%	-36.3% (inactive)	125%	-0.396 (inactive)	-3.8e-05 (inactive)	0.0047 (inactive)	-24.1% (inactive)	-73.1% (inactive)
CCC1(C(=O)OC)NC(c2cccc(F)c2)C2C(=O)N(C)C(=O)C21 (centres undefined)	715	-1.8% (inactive)	11.4% (inactive)	101%	-167% (inactive)	112%	-0.272 (inactive)	-5.7e-05 (inactive)	0.00554 (inactive)	14.4% (inactive)	30.6% (inactive)
CCc1ccc(N(CC(=O)NC2CCCC2)S(=O)(=O)c2c(C)noc2C)cc1	720	-0.8% (inactive)	-6% (inactive)	97.9%	-48.7% (inactive)	102%	-0.569 (inactive)	-4.6e-05 (inactive)	0.00649 (inactive)	4.77% (inactive)	37.7% (inactive)
COc1ccccc1CNS(=O)(=O)c1ccc(NC(C)=O)cc1	601	8.1% (inactive)	-1.3% (inactive)	110%	-57.3% (inactive)	109%	-0.411 (inactive)	-4.2e-05 (inactive)	0.00719 (inactive)	6.03% (inactive)	6.94% (inactive)
Nc1nc2n(n1)C(c1cccc(Br)c1)CC(c1ccc(F)cc1)N2 (centres undefined)	886	-6.1% (inactive)	9.7% (inactive)	110%	-59% (inactive)	102%	-0.608 (inactive)	7.7e-06 (inactive)	0.00861 (inactive)	2.63% (inactive)	15.8% (inactive)
CC(=O)Nc1sc2c(c1CN1CCN(c3ccccn3)CC1)CCCC2	698	-14.6% (inactive)	5.2% (inactive)	95.6%	54.3% (active)	95.3%	-0.517 (inactive)	-3.7e-05 (inactive)	0.00435 (inactive)	6.55% (inactive)	12.4% (inactive)
Cc1[nH]nc2c1C(c1ccc(F)cc1)C1=C(CC(C)(C)CC1=O)N2 (centres undefined)	561	-30.6% (inactive)	4.4% (inactive)	98.7%	-52.8% (inactive)	102%	-0.451 (inactive)	-8.1e-06 (inactive)	0.00591 (inactive)	10.5% (inactive)	32.3% (inactive)
O=C(Nc1ccc(N2CCN(Cc3ccccc3Cl)CC2)cc1)c1cccnc1	630	-4.2% (inactive)	15.2% (inactive)	65.6%	-27% (inactive)	102%	-0.478 (inactive)	1.4e-05 (inactive)	0.00649 (inactive)	-23.5% (inactive)	-14.5% (inactive)
O=C(CSc1nnc(NC(=O)C2CCC2)s1)NC1CC1	488	0.8% (inactive)	-8.1% (inactive)	66.2%	-90.7% (inactive)	106%	-0.313 (inactive)	-4.2e-05 (inactive)	0.00536 (inactive)	0.495% (inactive)	-3.07% (inactive)
CCOC(=O)N1CCN(C(=O)CSCC(=O)Nc2nc(-c3ccc(OC)cc3)cs2)CC1	450	2.7% (inactive)	-44% (inactive)	54%	41.9% (inactive)	91.3%	-0.425 (inactive)	-8.7e-05 (inactive)	0.00636 (inactive)	-14.1% (inactive)	-24.6% (inactive)
O=C1CCCC2=C1C(c1cccc(Br)c1)n1nc(-c3ccco3)nc1N2 (centres undefined)	568	-1.5% (inactive)	-10.2% (inactive)	100%	11.1% (inactive)	109%	-0.523 (inactive)	-2.2e-05 (inactive)	0.00646 (inactive)	9.76% (inactive)	24.2% (inactive)
